L major viab = inhibitors of Leishmania major promastigote growth; 200,000 tested, 9% active; inhibition, % at 10 µM; Leishmania major promastigotes, resazurin fluorescence viability; AID 1063; in the data active = inhibition above about 50%;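 also: promastigotes grown with compound for 44 hours at 28 °C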
Ins promoter up = MIN6 insulin promoter up-regulation; MIN6 insulin promoter-GFP reporter, high-content imaging; hits give high values; z-score at 5 µM; 190,000 tested, 0.3% active;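 active = z-score above 3 at 5 µM with at least 500 cells counted in the well; inconclusive = wells under 500 cells, flagged as cytotoxic or low count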
Insulin prom inh = TRM-6 insulin promoter activity inhibition. TRM-6 cells (human fetal islet line), insulin promoter-eGFP reporter, imaging; reporter expression induced with tamoxifen. inhibition, % at 2 µM. 130,000 tested, 0.9% active;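 active = inhibition above the mean plus 3 SD, with well images judged a real hit on visual review, cut at about 60% in these data, passing the limit was not always enough; inconclusive = inhibition over the cutoff but images rejected on review; inactive = inhibition not above the cutoff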
Autophagy mod = modulators of autophagy. AID 463193. 190,000 tested, 0.98% active. MEF GFP-LC3 puncta imaging; test concentration mostly 10 µM. calls only at 10 µM (by protocol);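 active = percentage of spot-positive cells more than 3 SD above its plate mean, without a fluorescence outlier flag or 80% toxicity; inconclusive = no clear call, values can overlap the other calls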;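 also: spot-positive cell cutoff set from DMSO-treated cells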
bCat KO growth = beta-catenin-lacking colon tumor cell growth suppression | HCT116 beta-catenin knockout viability, CellTiter-Glo, 60 h; hits give low values | 140,000 tested, 1.5% active | viability, % at 10 µM;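 active = viability at or under a set limit, the compound median less 4 SD, cut at about 6% in these data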;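 also: 0% = Hyamine 1622 control at 20 µM and 100% = untreated cell control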
PTEN del growth = PTEN-deleted cell growth suppression | HCT116 PTEN-null viability, CellTiter-Glo, 60 h; hits give low values | viability, % at 10 µM | 140,000 tested, 1.2% active | AID 827;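 active = viability at or below a set limit, 4 SD under the median of all tested compounds, cut at about 3.7% in these data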;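 also: PTEN knockout HCT116 line with beta catenin targeted HCT116 as companion control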
Numbers without * were called inactive; i = inactive; ? = inconclusive; . = no result given; + = active, no number. The list is not random: actives were taken first. Their share in the collection is about 9.6%.

SMILES | L major viab | Ins promoter up | Insulin prom inh | Autophagy mod | bCat KO growth | PTEN del growth
Brc1ccc2c(c1)C(c1ccc(N3CCOCC3)cc1)=NNC(c1cccs1)=N2 | 78* | 1.2 | 29 | i | 46 | 45
CC(C)C(c1nnnn1Cc1ccco1)N1CCN(c2cccc(Cl)c2)CC1 (configuration not stated) | 85* | 0.13 | -38 | i | 62 | 54
COCCN1CC(=O)N(c2cccc(C)c2C)C(c2ccc(Cl)cc2)C1=O (configuration not stated) | 0 | -1.3 | . | i | 104 | 93
Cc1cccc(N2CCN(C(=O)C(NS(=O)(=O)c3cccs3)c3ccccc3)CC2)c1C (configuration not stated) | 62* | -0.74 | 4 | i | 54 | 59
Cc1ccc(C)c(S(=O)(=O)N2CCN(CC(=O)N3CCc4ccccc4C3)CC2)c1 | 24 | 1.9 | 17 | i | 99 | 84
CN(C)C(=O)CN1CCN(Cc2nc(CC3CC3)no2)CC1 | . | 0.19 | . | . | . | .
COC(=O)C(CCSC)NC(=O)c1cc2c(n(-c3ccc(C)cc3)c1=O)CCCC2=O (configuration not stated) | 48 | 0.72 | 44 | i | . | .
Cc1ccc(N=Nc2ccc(O)c3ncccc23)cc1C | 100* | -4.4 | -279 | i | . | .
N=c1n(Cc2ccccc2)c2ccccc2n1Cc1ccccc1 | 99* | -1.6 | -100 | i | 27 | 38
COc1ccc(CN=C2NC(=O)CC(C(=O)Nc3ccc([N+](=O)[O-])cc3C)S2)cc1 (configuration not stated) | 86* | 0.48 | -36 | i | 88 | 83
Cc1cc(C)c2c(N)c3cccc(C)c3nc2n1 | 100* | -1.1 | . | i | 2.5* | 2.5*
N#CC1=C(N)Nc2ncnn2C1c1ccccc1 (configuration not stated) | 57* | -0.23 | 26 | i | 92 | 99
COc1cc2c3c(c1)C1(C(=O)N3C(C)(C)C=C2C)C(C#N)=C(N)Oc2cc(O)ccc21 (configuration not stated) | 67* | 1.3 | 26 | i | 74 | 74
O=C(N/N=C/c1c(Nc2cccc(C(F)(F)F)c2)nc2ccccn2c1=O)c1ccccc1 | 14 | . | 7 | + | 64 | 66
CC1=CC(=O)C=C(C)C1=NOS(=O)(=O)c1ccccc1 | 100* | -0.7 | i | i | 1.6* | 2.7*
CCCCN1C(=O)/C(=C2\SC(N3CCCCC3)=NC2=O)c2ccccc21 | 51* | -4.7 | -25 | i | 76 | 67
CCN(CC)S(=O)(=O)c1ccc(N2CCOCC2)c(NC(=O)Cc2ccccc2F)c1 | 71* | -0.5 | 6 | i | 74 | 85
CCOc1ccc(/C=N/Nc2ccccn2)cc1 | 16 | -0.02 | -18 | i | . | .
CCCCC(C(=O)NC1CCCC1)N(Cc1ccco1)C(=O)Cn1nnc(-c2ccc(F)cc2)n1 (configuration not stated) | 6 | . | 0 | i | 90 | 88
COc1ccccc1OCCn1cc(/C=C(\C#N)C(=O)NCc2ccco2)c2ccccc21 | 53* | -0.66 | -17 | i | 80 | 86
CCOC(=O)CSc1nc(C)c2ccccc2n1 | 0 | -0.09 | 79* | i | 98 | 93
COc1cccc(NC(=S)N(CCCN2CCCC2)Cc2cccn2Cc2ccc(Cl)cc2)c1 | 91* | -1.6 | . | i | . | .
Cc1ccc(-c2[nH]nc3c2C(c2ccoc2)C(C#N)=C(N)O3)cc1C (configuration not stated) | 21 | -0.32 | 19 | i | 98 | 89
Cc1cccc(/N=C/c2c(O)ccc3oc4c(c23)CCCC4)n1 | 91* | 0.05 | -36 | i | 84 | 87
CCCOC(=O)c1ccc(NC(=O)C(=O)NCCN(CC)CC)cc1 | 5 | 0.67 | . | i | . | .
SMILES | L major viab | Ins promoter up | Insulin prom inh | Autophagy mod | bCat KO growth | PTEN del growth
CC(C)NC(=S)N/N=C/c1c[nH]c2ccccc12 | 66* | -0.2 | 15 | i | 87 | 81
CC(C)C(=O)NC(c1ccco1)c1ccc2cccnc2c1O (configuration not stated) | 100* | -0.23 | -23 | i | 3.5* | 2.0*
CCOC(=O)c1cnc(-n2nc(C)cc2C)nc1NCCc1ccccc1 | 99* | -2.3 | -7 | i | 2.2* | 2.9*
Cc1ccc(N/C(N)=N/c2nc(C)cc(C)n2)cc1 | 17 | -1.4 | 31 | i | 67 | 69
COc1cccc(CNC(=O)CN(c2cc(C)cc(C)c2)S(=O)(=O)c2c(C)noc2C)c1 | 65* | 0.66 | . | i | 98 | 88
Cc1ccc(S(=O)(=O)NCCNc2ccc([N+](=O)[O-])cc2C(F)(F)F)cc1 | 22 | 1.2 | -178 | i | 32 | 36
CCOc1ccc(NC(=O)[C@@H](NC(=O)c2ccccc2Br)C(C)C)cc1 | 98* | . | -48 | i | 83 | 88
O=C(Nc1ccc2c(c1)OCCO2)c1cc(-c2ccccc2)nc2ccccc12 | 9 | -0.87 | 6 | i | 65 | 58
Cn1c(=O)c([N+](=O)[O-])c(-n2cnc3ccccc32)c2ccccc21 | . | 0.2 | . | . | . | .
CCCSc1cc(NCCOC(=O)CCC)c([N+](=O)[O-])c2nonc12 | 2 | -0.44 | 7 | i | 21 | 21
NC(=O)CSc1nnc(-c2cccnc2)n1Cc1ccccc1 | -5 | 0.47 | -6 | i | 96 | 98
CC1CC(C)CN(CCOCCSc2ccc(Cl)cc2)C1 (configuration not stated) | 91* | -0.87 | -31 | i | . | .
O=[N+]([O-])c1cccc(-c2nc(N3CCOCC3)c3ccccc3n2)c1 | 6 | -0.16 | . | i | . | .
OCCCCNCc1ccc(OCc2ccc(Cl)cc2Cl)cc1 | 101* | -0.13 | 20 | i | 1.8* | 1.6*
CSc1nc(-c2ccccc2)nn1C(=O)c1ccc(Cl)cc1 | -6 | . | 4 | i | 95 | 86
CN(C)S(=O)(=O)c1cccc(NC(=O)CN2C(=O)C3C4C=CC(C4)C3C2=O)c1 (configuration not stated) | 32 | 0.12 | -26 | i | 99 | 102
COc1ccc(-n2c(Cc3cccn3C)nnc2SCC(=O)Nc2ccc(C)cc2)cc1 | 5 | 0.97 | . | i | 71 | 67
CCCCSCc1nc2ccccn2c1Br | 15 | -0.32 | 24 | i | . | .
COc1cc(/C=C/C(=O)O)ccc1OS(=O)(=O)c1ccc(C)cc1 | -10 | -0.08 | . | i | . | .
CC(C)CCN1CCN(Cc2nc3ccccc3s2)CC1CCO (configuration not stated) | 82* | 0.4 | -7 | i | . | .
Cc1ccc2cc(CN(CCN(C)C)C(=S)Nc3ccccc3)c(=O)[nH]c2c1C | 13 | -0.48 | . | i | . | .
CCOc1ccc(CN2CCN(Cc3cccc4c3OCO4)CC2CCO)cc1 (configuration not stated) | 77* | 0.29 | . | i | . | .
CC1(c2ccccc2)NC(=O)N(CCN2C(=O)c3ccccc3C2=O)C1=O (configuration not stated) | -8 | -0.77 | . | i | 100 | 92
CCOC(=O)c1nc2sc3c(c2c(=O)[nH]1)CCC(C)C3 (configuration not stated) | . | 0.79 | . | . | . | .
O=c1c2ccccc2c(C=Nc2cccc(S(=O)(=O)NCc3ccco3)c2)c(O)n1-c1ccc(Cl)cn1 | 51* | 0.08 | . | i | 90 | 87
O=C(Nc1ccccc1)c1cc([N+](=O)[O-])ccc1NC1CCCCC1 | 39 | 0.01 | 53 | i | 69 | 55
Cn1nc(-c2ccc(Cl)cc2)c2cc(C(=O)NCC3CCCO3)sc21 (configuration not stated) | 4 | 0.38 | . | i | 53 | 58
Cc1nn(C)c(C)c1S(=O)(=O)N1CCCC(C(=O)N2CCN(c3ccc(Cl)cc3)CC2)C1 (configuration not stated) | 6 | 0.79 | -78 | i | 87 | 80
N#CCSc1nnc(-c2ccccc2O)n1Cc1ccccc1 | -1 | 0.64 | . | i | 95 | 96
COc1ccc(CC(=O)Nc2ccc(-c3noc(-c4ccc(Cl)cc4)n3)cc2)cc1 | -2 | 0.29 | -9 | i | 1.6* | 0.9*

Assay outcomes (PubChem)
